# Bioassay records from PubChem.
# Sampled rows, rich in hits. Any-hit rate of the full collection: about 3.5%.
# MITF inh = MITF inhibitors, primary screen, biochemical, AlphaScreen, human; 650,000 compounds, 0.91% hits; AlphaScreen MITF homodimerization, bead proximity signal; Microphthalmia-associated transcription factor (Homo sapiens), O75030; inhibition, % at 2.6 µM; in the data active = inhibition above about 50%;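 note: 0% = vehicle wells with protein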
# FBW7 activator = FBW7 E3 ligase activators, primary screen, biochemical, AlphaScreen, human. normalized activity (activation), % at 26.1 µM. AID 1259310, 2017. F-box/WD repeat-containing protein 7 (Homo sapiens), Q969H0. AlphaScreen FBW7–phospho-cyclin E peptide binding, activator screen. 650,000 compounds, 0.13% hits; in the data active = normalized activity above about 1.9%;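 note: purified mutant Fbw7 with reduced substrate affinity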
# GPR151 activ = activators of human GPR151, primary screen, cell-based, PathHunter beta-arrestin, luminescence; 650,000 compounds, 1% hits; activation, % at 11.2 µM; AID 1508602, 2020; G-protein coupled receptor 151 (Homo sapiens), Q8TDV0; PathHunter beta-arrestin GPR151 cells; in the data active = activation above about 4.9%;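 note: 0% = median of compound wells and 100% = cells with positive control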
# Target sequence (Q8TDV0 whole entry, looked up): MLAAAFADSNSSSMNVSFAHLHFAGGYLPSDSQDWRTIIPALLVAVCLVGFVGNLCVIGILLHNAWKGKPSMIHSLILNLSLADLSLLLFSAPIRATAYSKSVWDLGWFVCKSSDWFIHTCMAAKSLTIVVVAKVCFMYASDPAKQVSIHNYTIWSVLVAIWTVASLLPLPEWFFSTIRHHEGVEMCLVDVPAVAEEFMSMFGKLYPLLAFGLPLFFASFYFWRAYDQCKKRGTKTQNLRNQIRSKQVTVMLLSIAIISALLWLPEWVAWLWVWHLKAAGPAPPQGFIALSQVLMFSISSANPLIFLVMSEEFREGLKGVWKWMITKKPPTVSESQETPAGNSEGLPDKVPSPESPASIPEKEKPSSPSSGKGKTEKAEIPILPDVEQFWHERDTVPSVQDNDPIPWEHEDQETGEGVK
# TEAD-YAP inh = TEAD-YAP interaction inhibition, primary screen, TEAD-YAP interaction inhibitor project, luminescence, HEK-TIYL cells; TEAD-Gal4/YAP UAS-luciferase luminescence; inhibition, % at 9.12 µM; 640,000 compounds, 1.4% hits; AID 1259422, 2018; in the data active = inhibition above about 32%;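 note: 0% = median of test compound wells and 100% = reference inhibitor wells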
# MITF confirm = MITF inhibitors, retest of hits, confirmation, biochemical, AlphaScreen, triplicate. shares compounds with MITF inh. inhibition, % at 2.6 µM. AlphaScreen MITF homodimerization, biotin/His-MITF beads. 4,700 compounds, 16% hits;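 active = inhibition above a cutoff derived from the DMSO control wells, cut at about 28% in these data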;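 note: 0% = MITF dimer wells with DMSO only; inhibitors lower the bead chemiluminescence by keeping MITF from dimerizing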
# AS interf DR = AlphaScreen optical interference compounds, dose response, counter-screen, biochemical, HTS | shares compounds with MITF inh | AlphaScreen optical interference counterscreen, cell-free | IC50, µM | 480 compounds, 6% hits | AID 1259373, 2018; call rule not given here
# AlphaScreen intf2 = AlphaScreen optical interference compounds, counter-screen for MITF inhibitor project, biochemical, triplicate; shares compounds with MITF inh; LysRS AlphaScreen counterscreen, signal interference; inhibition, % at 2.6 µM; 4,700 compounds, 7.6% hits;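 active = inhibition above a cutoff derived from the DMSO control wells, cut at about 30% in these data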
# * hit, by the source's call; x = not tested or not shown.
SMILES,MITF inh,FBW7 activator,GPR151 activ,TEAD-YAP inh,MITF confirm,AlphaScreen intf2,others
CN(C)CCCOc1ccccc1-c1ccccc1,53*,0,0,6,-11,-4,
CC1Cc2ccccc2N1C(=O)COC(=O)c1cc(O)c2ccccc2c1O (stereo not given),11,0,1,4,x,x,
O=C(Nc1cc(C(F)(F)F)ccc1Cl)c1cc([N+](=O)[O-])ccc1Cl,-6,0,0,-3,x,x,
CC(O)(C#Cc1ccccc1)c1ccccc1 (stereo not given),-9,0,0,-2,x,x,
CC1(C)CC(=O)C2=C(C1)NC1=C(C(=O)CC(C)(C)C1)C2c1cccc(C(F)(F)F)c1,20,0,-1,2,x,x,
COC(=O)COc1ccc(-c2nc3ccccc3s2)cc1OC,-7,0,-2,2,x,x,
CCCOc1ccccc1C(=O)Nc1nnc(SCC)s1,67*,1,-2,-4,20,12,
CC1CCCC(C)N1C(=O)c1cc2n(n1)C(C(F)(F)F)CC(c1ccc(Cl)c(Cl)c1)N2 (stereo not given),59*,0,-1,-3,-10,-7,
O=C(CNC1CCCCC1)Nc1ccc(CN2CCCCC2)cc1,74*,0,1,-7,6,18,
CCOC(=O)/C(Br)=N\Nc1ccc(C)cc1,84*,0,0,-2,19,18,
COc1ccc(N2CCN(CCCNC(=O)Nc3cc(C)ccc3C)CC2)cc1,8,0,0,16,x,x,
Cc1cc(C)n(CCCNCC(O)COCc2cccs2)n1 (stereo not given),79*,0,1,11,12,14,
O=C1c2ccccc2C(=O)N1CCCCN(C(=O)c1ccc([N+](=O)[O-])cc1)c1ccc(Cl)cc1,1,0,-2,-10,x,x,
Cc1cccc(C)c1NC(=O)C(=O)NCCC(C)C,3,0,0,1,x,x,
COc1cc(OC)cc(C(=O)OCC(=O)NCC(C)C)c1,22,0,-1,-10,x,x,
CN(C)CCCOc1cccc(Oc2ccccc2)c1,62*,0,1,1,1,12,
COCCNCCOc1ccc(C(C)C)c(C)c1,60*,0,-2,5,11,12,
CC(C(=O)N1CCN(Cc2ccccc2)CC1)N(c1ccc(Cl)cc1)S(C)(=O)=O (stereo not given),83*,0,1,15,-4,-6,
CCOc1ccc(OCCCNC(C)(C)C)cc1,69*,0,-1,2,6,7,
COc1ccc(Cl)cc1NC(=O)n1cc(C)cn1,6,0,-1,6,x,x,
CS(=O)(=O)c1ccc2nc(NC(=O)/C=C/c3cccc([N+](=O)[O-])c3)sc2c1,80*,0,1,1,-9,-6,
O=S(=O)(CCN1CCCCC1)Oc1ccccc1,58*,0,-1,-7,7,19,
O=C1C(Cl)=C(Nc2ccccc2O)C(=O)N1c1ccccc1,9,0,0,-28,x,x,
CC(=O)N1CCN(CC(=O)N2CCc3ccccc3C2)CC1,83*,0,3,7,14,9,
CC(=O)Nc1ccc(S(=O)(=O)c2ccc([N+](=O)[O-])cc2)cc1,-6,0,-2,2,x,x,
SMILES,MITF inh,FBW7 activator,GPR151 activ,TEAD-YAP inh,MITF confirm,AlphaScreen intf2,others
O=C(Nc1nnc(-c2ccncc2)o1)c1ccccc1I,5,-1,0,1,x,x,
Fc1cccc(CN2CCN(Cc3cccc4ccccc34)CC2)c1,86*,0,0,-3,5,19,
FC(F)(F)c1ncn(-c2ccc(Nc3nccc(-c4cncc(N5CCOCC5)c4)n3)cc2)n1,-8,0,0,-9,x,x,
Cc1cccc(CN2CCN(CC3CC=CCC3)CC2)c1 (stereo not given),67*,0,1,-2,-101,-4,
COc1ccc(CCNc2nc(Nc3ccc(C(F)(F)F)cc3)nc3nc[nH]c23)cc1,5,0,-1,9,x,x,
Cc1ccc(Sc2nc(Cl)c(C#N)c(Sc3ccc(C)cc3)c2Cl)cc1,12,0,1,-2,x,x,
COc1ccc(OC)c(NC(=O)c2ccc(Cl)c([N+](=O)[O-])c2)c1,5,0,2,3,x,x,
CCOC(=O)c1c(N)n(C(C)CO)c2nc3ccccc3nc12 (stereo not given),53*,0,0,14,14,15,
CCCCCCCCCCCCCCCC(=O)OC[C@H](O)[C@H]1OC(=O)C(=O)C1O (stereo not given in full),81*,0,-2,24,42*,-13,AS interf DR=>6.5
CCn1c(=NC(=O)c2ccc(S(=O)(=O)N(C)C)cc2)sc2cc(OC)ccc21,-20,0,0,8,x,x,
C(=N\N1CCN(Cc2cccc3ccccc23)CC1)/c1ccncc1,14,0,-1,-15,x,x,
COc1cc(OC)cc(C(=O)N2CCN(Cc3ccco3)CC2)c1,59*,0,-2,2,3,16,
COC1CC2CCC(C)C(O)(O2)C(=O)C(=O)N2CCCCC2C(=O)OC(C(C)CC2CCC(O)C(OC)C2)CC(=O)C(C)/C=C(\C)C(O)C(OC)C(=O)C(C)CC(C)/C=C/C=C/C=C/1C (stereo not given),-10,0,1,-9,x,x,
CC(NC(=O)COc1ccccc1)c1nnc2n1CCN(CCO)CC2 (stereo not given),-8,0,-1,-2,x,x,
O=C(c1ccccc1F)N1CCN(Cc2ccccc2C(F)(F)F)CC1,58*,0,-1,-3,1,-9,
COC(CNC(=O)CSCc1nc(-c2ccc(C)cc2)oc1C)OC,14,0,0,-1,x,x,
CC1CCc2nc(NC(=O)c3cc(Cl)sc3Cl)sc2C1 (stereo not given),2,0,-1,-45,x,x,
Cc1cc(OCCN2CC(C)CC(C)C2)ccc1[N+](=O)[O-] (stereo not given),15,0,-1,1,x,x,
Cc1c(C(=O)NC(C)C)sc2ncn(CC(=O)N3CCCCC3C)c(=O)c12 (stereo not given),7,0,0,0,x,x,
COc1ccc(S(=O)(=O)N2CCN(Cc3ccccc3C(F)(F)F)CC2)cc1,-5,0,-1,3,x,x,
COCCN1CCN(Cc2nc(-c3ccccn3)no2)CC1,11,0,0,-6,x,x,
